Assay [1] can be described thus: inhibitors of TNFa-induced NFkB p65 translocation, primary screen, imaging, HUVEC, MLSMR starter and 10KST1 sets (AID 438).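 Further: compound added about 3h40 before a 20 min TNFalpha stimulation.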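 On inhibition: signal is the nuclear over cytoplasmic p65 intensity ratio per well.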 Conditions: HUVEC TNFa-induced p65 nuclear translocation; cell count: measured here: nuclei count (cytotoxicity indicator), at 2.08 µM; inhibition: at 2 µM, stronger effect = higher value, 0% TNFa-plus-vehicle, 100% no-TNFa wells.
A short description of assay [2]: reduction of polyQ htt aggregates in cells – imaging, exon1htt(103Q)mCFP cells, high-content imaging, primary screen (AID 483;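 active means visual image review flags a hit and inhibition of aggregation exceeds 20%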;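 further: compound exposure lasted 3 days before fixation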;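 on nuclei count: percent of the per-plate median nuclei count of sample wells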). Conditions: exon1htt(103Q)mCFP cell line, aggregate imaging, at 2 µM; inhibition of aggregation: stronger effect = higher value; nuclei count: measured here: cell count, toxicity.
The nature of assay [3]: endothelial E-selectin expression blockers – imaging, HUVEC, immunofluorescence, MLSMR starter and 10KST1 sets, primary screen (AID 487;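 active means visually confirmed hit in the image check and inhibition above 20%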;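 on inhibition: signal is fraction of cell area covered by stained E-selectin grains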;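 on nuclei count: 100% = median nuclei count of all wells on the same plate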). Conditions: HUVEC TNFalpha-induced E-selectin immunofluorescence imaging, at 2 µM; inhibition: stronger effect = higher value; nuclei count: measured here: cell number, toxicity.
For assay [4], the target named is Voltage-gated potassium channel subunit beta-2 (Rattus norvegicus) (UniProt P62483). The assay is described as follows: inhibitors of rat Kvbeta2 reductase activity – biochemical, NADPH fluorescence, primary screen (AID 622;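 active means fluorescence slope higher than the sample average by over 3 SD, cut at about -0.22 in these data, passing the limit was not always enough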;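 further: slope of raw intensity against log time taken from 70 to 1610 s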). As to conditions: recombinant KvBeta, 4-cyanobenzaldehyde reduction, at 10 µM, stronger effect = higher value.
Sequence of Voltage-gated potassium channel subunit beta-2 (Rattus norvegicus) (P62483 whole entry, looked up): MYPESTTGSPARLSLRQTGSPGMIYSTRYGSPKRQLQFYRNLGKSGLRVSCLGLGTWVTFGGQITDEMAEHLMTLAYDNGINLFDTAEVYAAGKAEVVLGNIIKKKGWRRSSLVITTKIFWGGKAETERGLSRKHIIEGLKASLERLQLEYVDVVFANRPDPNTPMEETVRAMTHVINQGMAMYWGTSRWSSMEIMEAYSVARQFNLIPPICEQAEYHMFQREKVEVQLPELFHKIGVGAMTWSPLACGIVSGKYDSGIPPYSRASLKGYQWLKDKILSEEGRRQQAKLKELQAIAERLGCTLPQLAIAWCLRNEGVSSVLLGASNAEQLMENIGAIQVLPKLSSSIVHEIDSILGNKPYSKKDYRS
Assay [5] shares this target. The assay is described as follows: enhancers of rat Kvbeta2 NADPH turnover – biochemical, NADPH fluorescence, primary screen (AID 623;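 active means NADPH fluorescence slope more negative than the mean of all samples by about 3 SD, 99.7% confidence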;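 further: fluorescence intensity change per second fitted from 20 to 320 s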). Conditions: Recombinant KvBeta, NADPH fluorescence decrease slope, 10 min; at 10 µM; stronger effect = lower value.
Assay [6] concerns the target Alpha-2C adrenergic receptor (Homo sapiens) (UniProt P18825). As to the kind of experiment: compounds altering alpha2C-coupled GIRK flux – cell-based, HEK293 alpha2C/GIRK1/2, thallium flux, primary screen (AID 624;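 active means fluorescence slope after compound addition differing from the mean of all screened samples at 99.7% confidence, in either direction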;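 further: slope of fluorescence ratio to pre-addition baseline per second over 15 to 24 s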). As to conditions: thallium flux BTC fluorescence, at 10 µM, actives lie on both sides.
Assay [7] in a line: blockers of RIG-like receptor reporter activation – cell-based, Sendai virus stimulus, luciferase, 10K MLSCN set, TLR/RLR signaling modifier project, primary screen (AID 602276;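 active means inhibition at or above 50% at 10 µM; inactive means inhibition below 50%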;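 further: firefly luciferase from ISG56 promoter only with Renilla not read in this screen; 0% = Sendai virus plus DMSO and 100% = medium plus DMSO without virus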). As to conditions: HEK293 RL24 IRF3 luciferase reporter, at 10 µM, stronger effect = higher value.
A short description of assay [8]: TLR3 IRF3 reporter activation blockers – cell-based, poly I:C stimulus, luciferase, 10K MLSCN set, primary screen (AID 602277;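 active means inhibition of the reporter signal at or above 50%; inactive means inhibition below 50%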). As to conditions: HEK293-TLR3 RL24 IRF3 luciferase reporter, at 10 µM, stronger effect = higher value. For orientation: A reporter such as luciferase makes a cellular process visible.

Here are results for 14 compounds from PubChem BioAssay.

The source made the active and inactive calls.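 How the source made its calls, unless noted: active means inhibition above 20% together with a positive visual image hit; inconclusive means visual image hit but inhibition not above 20%; inactive means no visual image hit.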

Sequence of Alpha-2C adrenergic receptor (Homo sapiens) (P18825 whole entry, looked up): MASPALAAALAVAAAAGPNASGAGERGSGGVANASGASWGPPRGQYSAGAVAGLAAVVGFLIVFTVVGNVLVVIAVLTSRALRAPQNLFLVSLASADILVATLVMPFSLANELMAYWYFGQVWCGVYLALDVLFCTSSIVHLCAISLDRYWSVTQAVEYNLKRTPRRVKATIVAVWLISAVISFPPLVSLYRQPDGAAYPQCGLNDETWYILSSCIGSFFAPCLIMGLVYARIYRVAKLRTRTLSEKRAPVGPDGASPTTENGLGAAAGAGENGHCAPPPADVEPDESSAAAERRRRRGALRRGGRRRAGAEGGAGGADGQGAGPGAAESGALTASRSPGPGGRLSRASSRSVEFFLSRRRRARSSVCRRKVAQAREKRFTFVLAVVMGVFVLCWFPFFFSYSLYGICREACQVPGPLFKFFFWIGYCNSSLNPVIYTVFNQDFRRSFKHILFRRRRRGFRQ

The inhibition is the change of the read-out against control, counted positive when it falls. `CCOc1ccc2nc(NC(=O)CSc3nnnn3C3CCCCC3)sc2c1`: the cell count in assay [1] turned out to be 401. Moreover, the inhibition was 1.7% (inactive) in assay [1], -74.4% (inactive) in assay [3], -4.95% (inactive) in assay [7] and -46.7% (inactive) in assay [8]. In addition, the inhibition of aggregation in assay [2] is -8% (inactive). Besides, the nuclei count was found to be 108% in assay [2] and 92.8% in assay [3]. Besides, in assay [4], the fluorescence slope was -0.393 (inactive). The NADPH fluorescence slope in assay [5] is -3.7e-05 (inactive). Also, the slope in assay [6] was 0.00315 (inactive).

For `COc1cccc(OC)c1OCCCSc1nc(C)cc(=O)[nH]1`, in assay [1], the cell count was found to be 402. For the same compound, the inhibition in assay [1] is -1.6% (inactive); in assay [3], 24.3% (inactive); in assay [7], -9.76% (inactive); in assay [8], -3.85% (inactive). Further, in assay [2], the inhibition of aggregation is 1.1% (inactive). Besides, the results for the nuclei count in assay [2] and in assay [3] were 108% and 97.1%, respectively. In addition, the fluorescence slope in assay [4] is -0.422 (inactive). In assay [5], the NADPH fluorescence slope is -2.1e-05 (inactive). Further, the slope in assay [6] is 0.00519 (inactive).

Regarding `COC(=O)CSC1=NS(=O)(=O)c2ccccc21`, in assay [1], the cell count was 340. Further, the inhibition is 1.2% (inactive) in assay [1], 45.9% (inactive) in assay [3], 20.5% (inactive) in assay [7] and 21.4% (inactive) in assay [8]. For the same compound, the inhibition of aggregation in assay [2] was 19.6% (inactive). The nuclei count amounted to 91.3% in assay [2] and 113% in assay [3]. For the same compound, in assay [4], the fluorescence slope was -0.5 (inactive). Moreover, in assay [5], the NADPH fluorescence slope is -3.6e-05 (inactive). Further, in assay [6], the slope was 0.00571 (inactive).

In the case of `Cc1[nH]c2ccccc2c1Cc1nnc(SCC(=O)NCc2ccco2)o1`, the cell count in assay [1] was 428. Moreover, the inhibition in assay [1] is -7.7% (inactive); in assay [3] it was -24.9% (inactive); in assay [7], -11.7% (inactive); in assay [8], -28.3% (inactive). Also, in assay [2], the inhibition of aggregation is 12.9% (inactive). The nuclei count in assay [2] was determined as 83.4%; in assay [3], 87%. Further, the fluorescence slope in assay [4] is -0.436 (inactive). Also, the NADPH fluorescence slope in assay [5] was 1.9e-05 (inactive). In addition, the slope in assay [6] is 0.0061 (inactive).

Regarding `CCn1cc(C(=O)NCC2CCCO2)c(=O)c2cc(S(=O)(=O)N(C)C3CCCCC3)ccc21` (centres undefined), in assay [1], the cell count is 528. For the same compound, the inhibition in assay [1] was 3.7% (inactive); in assay [3] it was -60.9% (inactive); in assay [7] it was 16.7% (inactive); in assay [8], 33.2% (inactive). In assay [2], the inhibition of aggregation was -8.9% (inactive). Further, the nuclei count in assay [2] turned out to be 99.3%; in assay [3] it was 97.9%. In addition, the fluorescence slope in assay [4] is -0.629 (inactive). The NADPH fluorescence slope in assay [5] is -3.4e-05 (inactive). Also, in assay [6], the slope was 0.00653 (inactive).

Take `COc1ccc(C)cc1S(=O)(=O)N1CCN(S(=O)(=O)c2cc(C)ccc2OC)CC1`: the cell count in assay [1] turned out to be 427. The inhibition in assay [1] was -0.2% (inactive); in assay [3], 17.9% (inactive); in assay [7], -3.93% (inactive); in assay [8] it was 9.61% (inactive). For the same compound, in assay [2], the inhibition of aggregation was -15.7% (inactive). Besides, the nuclei count worked out at 97.4% in assay [2] and 112% in assay [3]. The fluorescence slope in assay [4] is -0.536 (inactive). The NADPH fluorescence slope in assay [5] is -3.9e-05 (inactive). Moreover, the slope in assay [6] is 0.00449 (inactive).

Take `O=C(CCn1c(=S)[nH]c2ccccc2c1=O)NCC1CCCO1` (centres undefined): the cell count in assay [1] was 491. Moreover, the inhibition in assay [1] was 9.4% (inactive); in assay [3], 8% (inactive); in assay [7] it was 8.18% (inactive); in assay [8], 2.45% (inactive). Moreover, the inhibition of aggregation in assay [2] is 6% (inactive). Further, the values for the nuclei count in assay [2] and in assay [3] were 99.2% and 109%, respectively. Also, the fluorescence slope in assay [4] was -0.622 (inactive). Moreover, the NADPH fluorescence slope in assay [5] is -8.8e-06 (inactive). Besides, the slope in assay [6] is 0.0038 (inactive).

In the case of `CCn1c(Cc2ccccc2)nnc1SCC(=O)Nc1ccc(N2CCOCC2)c(Cl)c1`, the cell count in assay [1] was found to be 427. Besides, the inhibition in assay [1] is 0.3% (inactive); in assay [3], -56.2% (inactive); in assay [7], 14% (inactive); in assay [8], 5.26% (inactive). The inhibition of aggregation in assay [2] is -13.2% (inactive). The nuclei count in assay [2] turned out to be 108%; in assay [3], 168%. Also, the fluorescence slope in assay [4] is -0.441 (inactive). Moreover, in assay [5], the NADPH fluorescence slope was -6.7e-06 (inactive). Also, the slope in assay [6] is 0.00559 (inactive).

Turning to `COC(=O)c1ccccc1NC(=O)c1ccc(COc2ccccc2)o1`, the cell count in assay [1] is 845. Moreover, the inhibition in assay [1] is -8.3% (inactive); in assay [3], -19.3% (inactive); in assay [7], -25.9% (inactive); in assay [8] it was -60.3% (inactive). For the same compound, in assay [2], the inhibition of aggregation is 6.6% (inactive). Besides, the values for the nuclei count in assay [2] and in assay [3] were 113% and 114%, respectively. In addition, the fluorescence slope in assay [4] is -0.63 (inactive). The NADPH fluorescence slope in assay [5] was -3.5e-05 (inactive). Further, the slope in assay [6] was 0.00572 (inactive).

In the case of `O=C(Nc1cnccn1)c1cccs1`, in assay [1], the cell count was 655. In addition, the inhibition in assay [1] is -17.2% (inactive); in assay [3] it was -34.1% (inactive); in assay [7], 10.2% (inactive); in assay [8], 12.3% (inactive). In addition, the inhibition of aggregation in assay [2] is -13.1% (inactive). For the same compound, the nuclei count in assay [2] is 122%; in assay [3] it was 110%. Moreover, the fluorescence slope in assay [4] is -0.517 (inactive). The NADPH fluorescence slope in assay [5] was -2.8e-05 (inactive). For the same compound, the slope in assay [6] was 0.00591 (inactive).

On to `COc1ccc(-n2nnnc2SCC(=O)N2CCOCC2)cc1`, for which the cell count in assay [1] was determined as 788. Moreover, the inhibition in assay [1] is 2.8% (inactive); in assay [3], -9.3% (inactive); in assay [7], 2.03% (inactive); in assay [8] it was -10.7% (inactive). In addition, the inhibition of aggregation in assay [2] was 9.1% (inactive). Also, the nuclei count in assay [2] was found to be 85.7%; in assay [3], 114%. The fluorescence slope in assay [4] was -0.525 (inactive). In addition, the NADPH fluorescence slope in assay [5] is -4.9e-05 (inactive). The slope in assay [6] was 0.00627 (inactive).

For the compound `CCCCOc1ccc(CSc2n[nH]c(C)n2)cc1`, the cell count in assay [1] is 243. Besides, the inhibition in assay [1] was 0.2% (inactive); in assay [3] it was 5.3% (inactive); in assay [7], -55.7% (inactive); in assay [8], -90.2% (inactive). The inhibition of aggregation in assay [2] is -0.4% (inactive). Moreover, the nuclei count worked out at 86.8% in assay [2] and 96.6% in assay [3]. In assay [4], the fluorescence slope is -0.435 (inactive). In addition, the NADPH fluorescence slope in assay [5] is 2.4e-05 (inactive). Further, the slope in assay [6] is 0.00825 (inactive).

For the compound `Nc1c(C(=O)NCCN2CCOCC2)c2nc3ccccc3nc2n1-c1ccc2c(c1)OCO2`, the cell count in assay [1] came to 337. In addition, the inhibition is -8.4% (inactive) in assay [1], -53.1% (inactive) in assay [3], 11.3% (inactive) in assay [7] and 16.5% (inactive) in assay [8]. Besides, the inhibition of aggregation in assay [2] is -2.4% (inactive). The figures for the nuclei count in assay [2] and in assay [3] were 96.7% and 74%, respectively. For the same compound, the fluorescence slope in assay [4] is -0.348 (inactive). In addition, the NADPH fluorescence slope in assay [5] was -6.2e-05 (inactive). Besides, the slope in assay [6] was 0.00388 (inactive).

With `Cc1ccc(C(C)C)c(OCCn2c(=O)oc3ccccc32)c1`, in assay [1], the cell count was determined as 540. The inhibition in assay [1] was -5.9% (inactive); in assay [3], -32.5% (inactive); in assay [7], -13.6% (inactive); in assay [8] it was -27.2% (inactive). The inhibition of aggregation in assay [2] was 0.7% (inactive). For the same compound, the nuclei count stood at 89.4% in assay [2] and 77.7% in assay [3]. In addition, the fluorescence slope in assay [4] was -0.416 (inactive). Moreover, the NADPH fluorescence slope in assay [5] is 2.5e-05 (inactive). For the same compound, the slope in assay [6] was 0.00298 (inactive).
